Measurements taken from PubChem BioAssay (Tox21).
Records with an inconclusive call do not appear. Calls of active or inactive are those of the source. Unless noted, calls come from the whole dose curve.

Tests used:
[1] = Nuclear factor erythroid 2-related factor 2/antioxidant responsive element (Nrf2/ARE) small molecule agonists: qHTS cell viability counter screen in human keratinocytes (AID 1919968; active = well fitted curve in the direction sought with a large enough effect in the repeat runs; an effect the other way counts as inactive or inconclusive; note: nearly all actives have a fitted effect of over 55% in size)
Summary of the method: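 Cytotoxicity was multiplexed with the Nrf2/ARE luciferase assay in the same wells. Stably transfected HaCaT keratinocytes were treated with test compounds for 23 h at 37 C. Cell viability was then measured by CellTiter-Fluor fluorescence.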

[2] = Nuclear factor erythroid 2-related factor 2/antioxidant responsive element (Nrf2/ARE) small molecule agonists: luciferase reporter gene qHTS assay in human keratinocytes (AID 1919969); note: nearly all actives have a fitted effect of over 35% in size
[3] = target: Gonadotropin-releasing hormone receptor (Homo sapiens) (UniProt P30968); test: Human gonadotropin-releasing hormone receptor (GnRHR) small molecule agonists, calcium flux assay in GnRHR-HEK293 cells (AID 1920063); note: nearly all actives have a fitted effect of over 35% in size
Summary of the method: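 Agonist activity was measured as intracellular calcium flux in HEK293 cells engineered to stably express human GnRHR. After dye loading for 1 hour at 37 C, compounds in DMSO were added and fluorescence was followed for 3 minutes.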

[4] = target: KiSS-1 receptor (Homo sapiens) (UniProt Q969F8); test: Human kisspeptin (KISS1R) small molecule agonists, calcium flux assay in KISS1R-HEK293 cells (AID 1920064; active = well fitted curve in the direction sought with a large enough effect in the repeat runs; an effect the other way counts as inactive or inconclusive)
Summary of the method: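 Agonist activity is monitored as intracellular calcium rise in engineered HEK293 cells carrying human KISS1R. Cells are dye-loaded for 1 h at 37 C before compound addition, and fluorescence is recorded for 3 min.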

[5] = G protein-coupled receptor (GPCR) small molecule agonists, calcium flux assay: HEK293 wild type cell line counter screen (AID 1920065)
Summary of the method: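 Seed cells, incubate 18 h (37 C, 5% CO2); add calcium dye, 1 h at 37 C; pin-transfer compounds, ATP control or DMSO; read fluorescence 480/540 nm each second for 3 min.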

[6] = p53 small molecule agonists, cell-based qHTS assay with human liver microsomes (AID 1963577);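 note: p53 response element beta-lactamase reporter cells with liver microsomes plus NADPH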
Summary of the method: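 With metabolic activation: human liver microsomes (0.5 mg/mL final) plus NADPH (0.5 mg/mL final) added alongside compounds to p53RE-bla cells; 16 h 37 C exposure; beta-lactamase read by LiveBLAzer fluorescence.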

[7] = p53 small molecule agonists, cell-based qHTS assay with rat liver microsomes (AID 1963578)
Summary of the method: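 Metabolic activation by rat liver microsomes and NADPH, each 0.5 mg/mL final, added right after compounds to p53RE-bla reporter cells (4,000/well, plated 5 h earlier). 16 h at 37 C, then LiveBLAzer substrate for 2 h at room temperature in the dark; fluorescence read-out.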

[8] = p53 small molecule agonists, cell-based qHTS assay with human liver microsomes: qHTS cell viability counter screen (AID 1963579); note: nearly all actives have a fitted effect of over 45% in size
Summary of the method: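 Metabolic activation used human liver microsomes and NADPH, both 0.5 mg/mL final, over 16 hours at 37 C on p53RE-bla cells (4,000/well). Cytotoxicity measured by CellTiter-Glo luminescence, 30 min at room temperature.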

[9] = p53 small molecule agonists, cell-based qHTS assay with rat liver microsomes: qHTS cell viability counter screen (AID 1963580); note: nearly all actives have a fitted effect of over 45% in size
Summary of the method: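 Luminescent ATP readout (CellTiter-Glo, 30 min at room temperature) reports viability of p53RE-bla HCT-116 cells after 16 h at 37 C with test compounds under metabolic activation by rat liver microsomes and NADPH at 0.5 mg/mL final each.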

[10] = p53 small molecule agonists, cell-based qHTS assay: qHTS cell viability counter screen (AID 1963581); note: nearly all actives have a fitted effect of over 45% in size
Summary of the method: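 Viability was counter-screened in parallel with the p53 agonist reporter by measuring intracellular ATP luminescence in the same HCT-116 p53RE-bla wells after 16 h compound treatment at 37 C.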

[11] = p53 small molecule agonists, cell-based qHTS assay (AID 1963582; active = well fitted activation curve with a large enough effect in the signal ratio in the repeat runs, not every such curve was filed as active; the % refers to the signal ratio)
Summary of the method: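 Cells carrying a p53-responsive bla reporter are treated with test compounds for 16 h at 37 C; beta-lactamase activity is then detected with LiveBLAzer B/G FRET substrate after 2 h at room temperature.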

[12] = target: 5-hydroxytryptamine receptor 2A (Homo sapiens) (UniProt P28223); test: 5-hydroxytryptamine receptor 2A (HTR2A) small molecule antagonists, cell-based qHTS assay (AID 1963586); note: nearly all actives have a fitted effect of over 45% in size
Summary of the method: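 CHO cells stably expressing human HTR2A were plated for 18 h at 37 C, then loaded with calcium dye for 1 h. Compounds were preincubated 5 min at room temperature before DOI (4 nM solution) was added. Kinetic fluorescence was read for 3 min.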

[13] = target: 5-hydroxytryptamine receptor 2A (Homo sapiens) (UniProt P28223); test: 5-hydroxytryptamine receptor 2A (HTR2A) small molecule agonists, cell-based qHTS assay (AID 1963587); note: nearly all actives have a fitted effect of over 30% in size
Summary of the method: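 HTR2A-CHO cells, plated 18 h at 37 C/5% CO2, dye-loaded 1 h at 37 C; compounds in DMSO added by pin tool (agonist mode). Intracellular calcium flux read as kinetic fluorescence on FDSS over 2 min at 1 s intervals.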

[14] = target: Muscarinic acetylcholine receptor M1 (Homo sapiens) (UniProt P11229); test: Cholinergic receptor muscarinic 1 (CHRM1) small molecule antagonists, cell-based qHTS assay (AID 1963588); note: nearly all actives have a fitted effect of over 40% in size
Summary of the method: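 Compounds were tested at 15 concentrations in three independent runs. Dye-loaded CHRM1-CHO cells were exposed 5 min at room temperature before stimulation by acetylcholine added at 50nM. Intracellular calcium was read kinetically on FDSS for 3 min.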

[15] = target: Muscarinic acetylcholine receptor M1 (Homo sapiens) (UniProt P11229); test: Cholinergic receptor muscarinic 1 (CHRM1) small molecule agonists, cell-based qHTS assay (AID 1963589); note: nearly all actives have a fitted effect of over 35% in size
Summary of the method: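 Cells were plated and incubated 18 h at 37 C/5% CO2, loaded with calcium dye for 1 h at 37 C, then treated with compounds in DMSO. Fluorescence was recorded kinetically at 1 sec intervals.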

[16] = cAMP Responsive Elements (CRE) small molecule antagonists, cell-based qHTS assay (AID 1963591; active = well fitted inhibition curve with a large enough effect in the signal ratio in the repeat runs, not every such curve was filed as active; the % refers to the signal ratio)
Summary of the method: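 Cells (CRE-bla HEK 293T, DMEM with 10% dialyzed FBS and 25 mM HEPES) are seeded and incubated 18 h. Compounds are added with NKH477 agonist at 0.25 uM final for 3 h, then FRET substrate for 2 h.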

[17] = target: Beta-2 adrenergic receptor (Homo sapiens) (UniProt P07550); test: Adrenergic beta2 receptor (ADRB2) small molecule antagonists, cell-based qHTS assay (AID 1963592); note: series mostly up to about 92 µM; nearly all actives have a fitted effect of over 50% in size
Summary of the method: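 Assay format: CHO-ADRB2 cells, 18-20hr seeding at 37C/5% CO2, then compound plus 1nM isoproterenol agonist mix for 0.5hr RT. Homogeneous time-resolved fluorescence cAMP detection after 1hr, expressed as 665/615 nm ratio.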

[18] = target: D(2) dopamine receptor (Homo sapiens) (UniProt P14416); test: Dopamine D2 receptor (DRD2) small molecule agonists, cell-based qHTS assay (AID 1963594); note: nearly all actives have a fitted effect of over 35% in size
Summary of the method: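 HEK293 cells stably expressing DRD2 were cultured 24 h at 37 C, then given Ro20-1724 (0.1 mM final) and compounds for 10 min at room temperature. NKH477 (200nM) was then added for 30 min. cAMP was read by HTRF.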

[19] = target: D(2) dopamine receptor (Homo sapiens) (UniProt P14416); test: Dopamine D2 receptor (DRD2) small molecule antagonists, cell-based qHTS assay (AID 1963595; active = well fitted inhibition curve with a large enough effect in the signal ratio in the repeat runs, with a control signal flat; the % refers to the signal ratio)
Summary of the method: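 Antagonist mode in DRD2-HEK293 cells: after compound addition with 0.1 mM Ro20-1724, cells received quinpirole (12 nM) and NKH477 (200 nM) for 30 min at room temperature; HTRF cAMP read after 1 h detection.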

[20] = cAMP Responsive Elements (CRE) small molecule agonists, cell-based qHTS assay (AID 1963590)
Summary of the method: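 Cells carrying a CRE-driven beta-lactamase reporter (HEK 293T) are seeded, incubated overnight (18 h), and treated with test compounds for 3 h at 37 C; reporter activity is then detected with a FRET substrate after 2 h at room temperature.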

Measured: Potency

Chain of Muscarinic acetylcholine receptor M1 (Homo sapiens) (P11229 whole entry, looked up): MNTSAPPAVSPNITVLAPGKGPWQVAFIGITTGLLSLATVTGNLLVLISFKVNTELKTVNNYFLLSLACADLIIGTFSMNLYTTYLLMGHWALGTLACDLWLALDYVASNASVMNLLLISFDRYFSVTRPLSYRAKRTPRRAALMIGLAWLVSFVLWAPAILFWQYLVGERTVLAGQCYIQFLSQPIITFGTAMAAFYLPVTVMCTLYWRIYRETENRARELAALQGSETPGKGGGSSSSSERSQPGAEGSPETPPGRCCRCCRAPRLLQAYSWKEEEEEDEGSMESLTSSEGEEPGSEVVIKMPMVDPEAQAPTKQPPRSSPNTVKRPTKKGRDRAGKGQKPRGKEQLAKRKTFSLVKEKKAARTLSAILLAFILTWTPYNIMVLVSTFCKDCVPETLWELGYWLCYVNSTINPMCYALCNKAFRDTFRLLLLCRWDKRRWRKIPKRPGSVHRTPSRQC
Chain of Beta-2 adrenergic receptor (Homo sapiens) (P07550 whole entry, looked up): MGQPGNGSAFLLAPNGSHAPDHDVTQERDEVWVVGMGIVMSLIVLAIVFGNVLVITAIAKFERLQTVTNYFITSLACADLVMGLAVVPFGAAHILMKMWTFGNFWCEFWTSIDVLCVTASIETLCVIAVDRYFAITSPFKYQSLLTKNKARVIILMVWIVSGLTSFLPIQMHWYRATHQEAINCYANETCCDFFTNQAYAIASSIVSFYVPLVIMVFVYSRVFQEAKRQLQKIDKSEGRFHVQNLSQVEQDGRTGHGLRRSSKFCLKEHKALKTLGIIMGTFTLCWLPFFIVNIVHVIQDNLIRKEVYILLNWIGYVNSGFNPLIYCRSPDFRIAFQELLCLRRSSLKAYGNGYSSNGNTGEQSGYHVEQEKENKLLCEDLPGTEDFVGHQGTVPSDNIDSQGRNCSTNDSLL
Chain of Gonadotropin-releasing hormone receptor (Homo sapiens) (P30968 whole entry, looked up): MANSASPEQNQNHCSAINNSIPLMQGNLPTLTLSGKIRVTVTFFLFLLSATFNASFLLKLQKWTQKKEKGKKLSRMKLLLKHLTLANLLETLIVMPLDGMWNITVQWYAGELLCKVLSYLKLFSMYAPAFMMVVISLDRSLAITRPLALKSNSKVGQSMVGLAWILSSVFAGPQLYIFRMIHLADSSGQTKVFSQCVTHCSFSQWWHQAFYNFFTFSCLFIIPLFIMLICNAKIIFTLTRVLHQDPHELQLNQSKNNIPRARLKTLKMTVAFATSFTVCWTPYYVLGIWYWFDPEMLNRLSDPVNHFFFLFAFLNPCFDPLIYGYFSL
Chain of 5-hydroxytryptamine receptor 2A (Homo sapiens) (P28223 whole entry, looked up): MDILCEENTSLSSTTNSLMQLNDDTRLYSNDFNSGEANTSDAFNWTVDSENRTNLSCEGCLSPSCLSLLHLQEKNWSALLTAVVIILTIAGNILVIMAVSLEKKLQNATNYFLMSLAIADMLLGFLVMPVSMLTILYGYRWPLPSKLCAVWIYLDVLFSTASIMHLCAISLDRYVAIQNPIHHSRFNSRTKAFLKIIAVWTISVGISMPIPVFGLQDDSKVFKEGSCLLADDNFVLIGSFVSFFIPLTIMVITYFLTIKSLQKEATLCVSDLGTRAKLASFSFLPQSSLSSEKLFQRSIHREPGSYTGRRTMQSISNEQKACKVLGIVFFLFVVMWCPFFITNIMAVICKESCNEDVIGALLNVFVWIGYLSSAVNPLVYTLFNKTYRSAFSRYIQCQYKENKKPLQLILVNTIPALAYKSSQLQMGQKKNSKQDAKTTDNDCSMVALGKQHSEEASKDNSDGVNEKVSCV
Chain of D(2) dopamine receptor (Homo sapiens) (P14416 whole entry, looked up): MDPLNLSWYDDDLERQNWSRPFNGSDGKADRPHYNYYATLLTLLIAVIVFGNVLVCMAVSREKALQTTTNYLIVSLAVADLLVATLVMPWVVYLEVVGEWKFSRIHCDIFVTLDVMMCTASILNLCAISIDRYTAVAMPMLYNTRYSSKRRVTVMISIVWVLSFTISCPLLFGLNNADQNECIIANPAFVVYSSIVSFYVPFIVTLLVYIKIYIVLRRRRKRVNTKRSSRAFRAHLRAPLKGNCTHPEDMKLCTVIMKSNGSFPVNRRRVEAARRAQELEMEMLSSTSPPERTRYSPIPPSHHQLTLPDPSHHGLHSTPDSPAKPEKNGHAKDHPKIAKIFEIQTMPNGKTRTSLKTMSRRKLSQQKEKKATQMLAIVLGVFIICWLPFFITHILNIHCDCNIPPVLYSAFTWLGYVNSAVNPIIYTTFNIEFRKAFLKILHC
Chain of KiSS-1 receptor (Homo sapiens) (Q969F8 whole entry, looked up): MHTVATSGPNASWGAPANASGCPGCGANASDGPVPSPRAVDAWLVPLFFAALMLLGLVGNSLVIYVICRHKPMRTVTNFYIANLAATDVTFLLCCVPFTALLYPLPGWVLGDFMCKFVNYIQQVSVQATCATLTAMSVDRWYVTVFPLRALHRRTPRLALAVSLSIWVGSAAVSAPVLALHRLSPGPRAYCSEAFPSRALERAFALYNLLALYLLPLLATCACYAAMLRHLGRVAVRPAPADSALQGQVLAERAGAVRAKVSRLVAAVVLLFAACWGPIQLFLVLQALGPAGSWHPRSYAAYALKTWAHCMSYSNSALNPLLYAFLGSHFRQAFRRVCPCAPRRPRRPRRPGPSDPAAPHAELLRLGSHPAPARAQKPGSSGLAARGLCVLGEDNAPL

O=C(Cl)c1ccc(C(=O)Cl)cc1
inactive: [1] | [2] | [3] | [4] | [5] | [6] | [7] | [8] | [9] | [10] | [11] | [12] | [13] | [14] | [15] | [16] | [17] | [18]

COC(/C=C(\C)CCC=C(C)C)OC
inactive: [1] | [2] | [3] | [4] | [5] | [6] | [7] | [8] | [9] | [10] | [11] | [12] | [13] | [14] | [15] | [16] | [17] | [18] | [19]

CC1CCC(C(C)(C)S)C(=O)C1 (stereo not drawn)
inactive: [1] | [2] | [3] | [4] | [5] | [6] | [7] | [8] | [9] | [10] | [11] | [12] | [13] | [15] | [20] | [16] | [17] | [18] | [19]

OCCc1ccccn1
inactive: [1] | [2] | [3] | [4] | [5] | [6] | [7] | [8] | [9] | [10] | [11] | [12] | [13] | [15] | [20] | [16] | [17] | [18]

CCOC(=O)CC(C(C)=O)C(C)=O
inactive: [1] | [2] | [3] | [4] | [5] | [6] | [7] | [8] | [9] | [10] | [11] | [12] | [13] | [14] | [20] | [16] | [17] | [18] | [19]

O=S(=O)(O)CC(O)CCl (stereo not drawn)
inactive: [1] | [2] | [3] | [4] | [5] | [6] | [7] | [8] | [9] | [10] | [11] | [12] | [13] | [15] | [20] | [16] | [17] | [18]

N#CCN(CC#N)CCN(CC#N)CC#N
inactive: [1] | [2] | [3] | [4] | [5] | [6] | [7] | [8] | [9] | [10] | [11] | [12] | [13] | [15] | [20] | [16] | [17] | [18] | [19]

CCCc1ccccc1
inactive: [1] | [2] | [3] | [4] | [5] | [6] | [7] | [8] | [9] | [10] | [11] | [12] | [13] | [14] | [16] | [17] | [18] | [19]

CC(C)C(=O)Nc1cccc(C2CN3CCSC3=N2)c1 (stereo not drawn)
inactive: [1] | [2] | [3] | [4] | [5] | [6] | [7] | [8] | [9] | [10] | [11] | [12] | [13] | [14] | [20] | [16] | [17] | [19]

Cc1ccc(-c2ccccc2C#N)cc1
inactive: [1] | [2] | [3] | [4] | [5] | [6] | [7] | [8] | [9] | [10] | [11] | [12] | [13] | [14] | [20] | [16] | [17] | [19]

O=C1NC2NC(=O)NC2N1 (stereo not drawn)
inactive: [1] | [2] | [3] | [4] | [5] | [6] | [7] | [8] | [9] | [10] | [11] | [12] | [13] | [14] | [20] | [16] | [17] | [18]

CCOC(=O)CCC(C)=O
inactive: [1] | [2] | [3] | [4] | [5] | [6] | [7] | [8] | [9] | [10] | [11] | [12] | [13] | [14] | [20] | [16] | [17] | [18] | [19]

CCC(C)(O)CCC=C(C)C (stereo not drawn)
inactive: [1] | [2] | [3] | [4] | [5] | [6] | [7] | [8] | [9] | [10] | [11] | [12] | [13] | [15] | [20] | [16] | [17] | [18] | [19]

CCc1occc(=O)c1O
inactive: [1] | [2] | [3] | [4] | [5] | [6] | [7] | [8] | [9] | [10] | [11] | [12] | [13] | [15] | [20] | [16] | [17] | [18] | [19]

CC(COCCO)OCCO (stereo not drawn)
inactive: [1] | [2] | [3] | [4] | [5] | [6] | [7] | [8] | [9] | [10] | [11] | [12] | [13] | [14] | [20] | [16] | [17] | [18] | [19]
